Results published in PubChem BioAssay AID1159580 (chemical genetic matrix, 2015).
Several values for one entry are separate records, joined by “and”; a condition that tells them apart may be missing. Identical values can stand only once. Screen size: about 5,500 compounds; about 2,000 (36%) were called active. About 18% were inconclusive and are not listed. No stated cut-off is given here; in the data, active means normalized growth mostly below about 0.91 (no sharp cut-off); inconclusive means no clear call, values can overlap the other calls; inactive means mostly above about 0.92. This is one part of the list.

Assay: chemical genetic growth profiling, strain panel (AID 1159580);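 further: tested at 20 µM; growth read once vehicle control cultures reached saturation at 30 °C; 1 = growth at the plate median or of vehicle wells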
Details: S. cerevisiae deletion strains, growth OD

Measured: normalized growth

CCCCC1=NC2(CCCC2)C(=O)N1Cc1ccc(-c2ccccc2-c2nn[nH]n2)cc1
inactive: locus YAL013W, strain DEP1, stronger effect = lower value 0.984 | locus YAL021C, strain ccr4, stronger effect = lower value 1.01 | locus YAL026C, strain drs2, stronger effect = lower value 1.01 | locus YAL030W, strain snc1, stronger effect = lower value 1.02 | locus YBL061C, strain skt5, stronger effect = lower value 1.02 | locus YBR009C, strain hhf1, stronger effect = lower value 1.01 | locus YBR021W, strain FUR4, stronger effect = lower value 0.985 | locus YBR023C, strain chs3, stronger effect = lower value 1.01 | locus YBR171W, strain sec66, stronger effect = lower value 1.02 | locus YBR229C, strain ROT2, stronger effect = lower value 0.938 | locus YBR231C, strain swc5, stronger effect = lower value 1.03 | locus YBR279W, strain paf1, stronger effect = lower value 1.01 | locus YCL011C, strain gbp2, stronger effect = lower value 1.03 | locus YCL016C, strain dcc1, stronger effect = lower value 1.01 | locus YCL029C, strain bik1, stronger effect = lower value 0.993 | locus YCL069W, strain vba3, stronger effect = lower value 1.02 | locus YCR088W, strain abp1, stronger effect = lower value 1.02 | locus YDL005C, strain med2, stronger effect = lower value 1.03 | locus YDL035C, strain GPR1, stronger effect = lower value 0.974 | locus YDL040C, strain nat1, stronger effect = lower value 1.02 | locus YDL074C, strain BRE1, stronger effect = lower value 1 | locus YDL101C, strain DUN1, stronger effect = lower value 0.99 | locus YDL134C, strain PPH21, stronger effect = lower value 0.988 | locus YDL185W, strain tfp1, stronger effect = lower value 0.987 | locus YDL192W, strain arf1, stronger effect = lower value 0.985 | locus YDR001C, strain nth1, stronger effect = lower value 1 | locus YDR069C, strain doa4, stronger effect = lower value 1.02 | locus YDR101C, strain arx1, stronger effect = lower value 0.998 | locus YDR137W, strain rgp1, stronger effect = lower value 1.01 | locus YDR150W, strain NUM1, stronger effect = lower value 0.97 | locus YDR159W, strain sac3, stronger effect = lower value 1.02 | locus YDR162C, strain NBP2, stronger effect = lower value 0.982 | locus YDR195W, strain ref2 1.02 | locus YDR297W, strain sur2, stronger effect = lower value 1.02 | locus YDR318W, strain mcm21, stronger effect = lower value 1 | locus YDR334W, strain swr1, stronger effect = lower value 1.02 | locus YDR335W, strain msn5, stronger effect = lower value 1 | locus YDR388W, stronger effect = lower value 0.999 | locus YDR392W, strain spt3, stronger effect = lower value 1.01 | locus YDR502C, strain sam2, stronger effect = lower value 0.982 | locus YEL003W, strain gim4, stronger effect = lower value 1.01 | locus YEL037C, strain rad23, stronger effect = lower value 1.02 | locus YEL061C, strain CIN8 (second series), stronger effect = lower value 1.03 | locus YEL061C, strain CIN8, stronger effect = lower value 0.979 | locus YER015W, strain faa2, stronger effect = lower value 1.02 | locus YER016W, strain bim1, stronger effect = lower value 1.01 | locus YER110C, stronger effect = lower value 0.977 | locus YER111C, strain swi4, stronger effect = lower value 1 | locus YER155C, strain BEM2 (second series), stronger effect = lower value 1.05 | locus YER155C, strain BEM2, stronger effect = lower value 1.01 | locus YER167W, strain BCK2, stronger effect = lower value 0.976 | locus YFR010W, strain ubp6, stronger effect = lower value 1.02 | locus YGL078C, strain dbp3, stronger effect = lower value 0.969 | locus YGL086W, strain mad1, stronger effect = lower value 0.988 | locus YGL167C, strain pmr1, stronger effect = lower value 1.02 | locus YGL173C, strain kem1, stronger effect = lower value 1.02 | locus YGL227W, strain vid30, stronger effect = lower value 1.01 | locus YGL240W, strain doc1, stronger effect = lower value 0.993 | locus YGL248W, strain PDE1, stronger effect = lower value 0.979 | locus YGL253W, strain hxk2, stronger effect = lower value 1.01 | locus YGR078C, strain PAC10, stronger effect = lower value 1.02 | locus YGR135W, strain pre9, stronger effect = lower value 1.02 | locus YGR229C, strain SMI1, stronger effect = lower value 1.01 | locus YGR252W, strain gcn5, stronger effect = lower value 0.931 | locus YHR013C, strain ard1, stronger effect = lower value 1.01 | locus YHR027C, strain rpn1, stronger effect = lower value 1.01 | locus YHR030C, strain SLT2, stronger effect = lower value 0.994 and 0.967 | locus YHR079C, strain IRE1 (second series), stronger effect = lower value 0.989 | locus YHR079C, strain IRE1, stronger effect = lower value 0.973 | locus YHR094C, strain hxt1, stronger effect = lower value 0.992 | locus YHR129C, strain ARP1, stronger effect = lower value 1 | locus YHR142W, strain chs7, stronger effect = lower value 1.01 | locus YHR200W, strain rpn10, stronger effect = lower value 0.99 | locus YIL066C, strain RNR3, stronger effect = lower value 0.974 | locus YIL073C, strain SPO22, stronger effect = lower value 1.01 | locus YIL125W, strain kgd1, stronger effect = lower value 0.966 | locus YIR030C, strain dcg1, stronger effect = lower value 0.978 | locus YJL092W, strain hpr5, stronger effect = lower value 1.01 | locus YJL095W, strain BCK1 (second series), stronger effect = lower value 1.02 | locus YJL095W, strain BCK1, stronger effect = lower value 1.06 and 1.01 | locus YJL115W, strain asf1, stronger effect = lower value 0.999 | locus YJL129C, strain trk1, stronger effect = lower value 1.01 | locus YJL134W, strain LCB3, stronger effect = lower value 0.98 | locus YJL154C, strain vps35, stronger effect = lower value 1.01 | locus YJL164C, strain tpk1, stronger effect = lower value 0.997 | locus YJL166W, strain qcr8, stronger effect = lower value 1.03 | locus YJL168C, strain set2, stronger effect = lower value 0.993 | locus YJL187C, strain SWE1 (second series), stronger effect = lower value 1.01 | locus YJR043C, strain POL32, stronger effect = lower value 1.02 | locus YJR066W, strain TOR1, stronger effect = lower value 0.953 | locus YJR075W, strain HOC1, stronger effect = lower value 1.01
